Source: PubChem BioAssay (NCATS)
Inconclusive results are not listed. A call without a number means that no potency is given here. Activity calls are given as the source filed them. Calls follow the shape of the dose curve; as a rule, active = well fitted cell-killing curve with a large enough effect; inconclusive = small, poorly fitted or top-dose-only effect; inactive = flat fitted curve, though single readings scatter.

assay: Cell Viability - LYMP1-002 - Assay at 16 hr (AID 948); conditions: LYMP1-002 lymphoblastoid cell viability; series mostly up to 92.2 µM
Excerpt: NIH Chemical Genomics Center [NCGC]
NIH Molecular Libraries Screening Centers Network [MLSCN]
National Institutes of Environmental Health Sciences [NIEHS]
National Toxicology Program [NTP]
We have developed a 1536-well cell-based assay for quantitative high throughput screening (qHTS) against a number of cell lines to determine in vitro cytotoxicity of small molecules. This particular assay uses a human lymphoblastoid cell line (LYMP1-002) purchased from Coriell Institute for Medical Research.
NCGC Assay Protocol Summary:
The CellTiter-Glo luminescent cell viability assay (Promega) is a homogeneous method to measure the number of viable cells in culture. The end point readout of this assay is based on quantitation of intracellular ATP, an indicator of metabolic activity, using the luciferase reaction. Luciferase catalyzes the oxidation of beetle Luciferin to oxyluciferin and light in the presence of ATP. The luminescent signal is proportional to amount of ATP present.
Using the CellTiter-Glo luminescent cell viability assay, the amount of cellular ATP was measured in the lymphoblastoid cell line with complete culture medium following compound treatment for 16 hours. The assay was performed in opaque white Kalypsys 1536-well plates. In the screen, tetraoctylammonium bromide was used as positive control. Library compounds were measured for their ability to cause acute toxicity in the cell line, as reflected by a decrease in intracellular ATP levels, in a concentration-dependent manner. […] AC50 values were determined from concentration-response data modeled with the standard Hill equation.
qHTS protocol for CellTiter Glo lymphoblastoid cellular assay
[Step] [Parameter] [Value] [Description]
1. Reagent; 5 uL; 2500 lymphoblastoid cells/well
2. Time; 5 hr; 37 C incubation
4. Controls; 23 nL; Tetraoctylammonium bromide 6.4pM to 92 uM
5. Time; 16 hr; 37 C incubation
6. Reagent; 5 uL; CellTiter Glo reagent
7. Time; 30 min; Room Temperature
8. Detection; Luminescence; Viewlux plate reader
Keywords: cell viability, cytotoxicity, lymphoblastoid cell line, luminescence, NTPHTS, NTPHTS_NCGC, NIEHS, DSSTox, MLSMR, MLSCN, NIH Roadmap, qHTS, NCGC
Potency is read from the fitted curve at half-maximal effect.

**Q.** For `COc1ccc2cc3[n+](cc2c1OC)CCc1cc2c(cc1-3)OCO2`, which Potency is on record?
**A.** inactive

**Q.** Which Potency does the source give for `N=C(N)c1ccc(OCCCCCOc2ccc(C(=N)N)cc2)cc1` here?
**A.** inactive

**Q.** For `O=C(O)c1cc(=O)[nH]c(=O)[nH]1`, which Potency is on record?
**A.** inactive

**Q.** With `NC(N)=NC(N)=NCCc1ccccc1` as the molecule, how does the Potency read?
**A.** inactive

**Q.** Which Potency does the source give for `Cc1ncc([N+](=O)[O-])n1CCO` here?
**A.** inactive

**Q.** Which Potency does the source give for `Cc1noc(NS(=O)(=O)c2ccc(N)cc2)c1C` here?
**A.** inactive

**Q.** With `O=C(N[C@H](CO)[C@H](O)c1ccc([N+](=O)[O-])cc1)C(Cl)Cl` as the molecule, how does the Potency read?
**A.** inactive

**Q.** Which Potency does the source give for `C[C@]12C=CC(=O)C=C1CC[C@@H]1[C@@H]2C(=O)C[C@@]2(C)[C@H]1CC[C@]2(O)C(=O)CO` here?
**A.** inactive

**Q.** With `NNC(=O)c1ccncc1` as the molecule, how does the Potency read?
**A.** inactive

**Q.** Which Potency does the source give for `CN(C)c1ccc(C(=C2C=CC(=[N+](C)C)C=C2)c2ccc(N(C)C)cc2)cc1` here?
**A.** 6.31 µM (active)

**Q.** For `Cc1nnc(NS(=O)(=O)c2ccc(N)cc2)s1`, which Potency is on record?
**A.** inactive

**Q.** With `CC1=NN(c2ccccc2)C(=O)C1` as the molecule, how does the Potency read?
**A.** inactive

**Q.** Which Potency does the source give for `Cc1cc(NS(=O)(=O)c2ccc(N)cc2)no1` here?
**A.** inactive

**Q.** With `CCc1cc(C(N)=S)ccn1` as the molecule, how does the Potency read?
**A.** inactive

**Q.** Which Potency does the source give for `CC[C@H](C)C(=O)O[C@H]1C[C@@H](C)C=C2C=C[C@H](C)[C@H](CC[C@@H]3C[C@@H](O)CC(=O)O3)[C@H]21` here?
**A.** inactive

**Q.** Which Potency does the source give for `Cc1ccnc2c1NC(=O)c1cccnc1N2C1CC1` here?
**A.** inactive
